# Screening data deposited in PubChem by several laboratories.
# Shown are actives, neighbours in structure and some others; about 4.1% of the full set was active somewhere.
# FBA Mtb inh = Mtb fructose-bisphosphate aldolase inhibition; 360,000 tested, 2.3% active; purified M. tuberculosis FBA, fluorescence read-out; P9WQA3; inhibition, % at 1 µM;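 note: 0% = vehicle and 100% = reference inhibitor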
# GDH-TPI counter-1 = counter-screen for M. tuberculosis FBA inhibitors: GDH-TPI coupled enzymes | GDH-TPI coupled enzyme counterscreen, NADH absorbance | inhibition, % at 4.8 µM | 360,000 tested, 1.2% active; in the data active = inhibition above about 30%;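 note: 0% = DMSO wells and 100% = wells lacking the enzyme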
# RecA splice inh = Mtb RecA intein splicing inhibition | P9WHJ3 | cell-free RecA intein splicing, fluorescence | inhibition, % (test concentration not listed) | 290,000 tested, 0.75% active; in the data active = inhibition above about 30%;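 note: 0% = vehicle wells and 100% = reference inhibitor control wells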
# Vc quorum ag = inducers of Vibrio cholerae quorum light production without autoinducers. AID 588436. 350,000 tested, 0.16% active. activation, % at 18.7 µM. V. cholerae BH1578 lux reporter, luminescence, 6 h; in the data active = activation mostly above about 9.7%, no sharp cut-off
# Rv3671c protease = inhibitors of M. tuberculosis serine protease Rv3671c | inhibition, % at 5.96 µM | 320,000 tested, 0.048% active; in the data active = inhibition above about 38%;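 note: extracellular domain of Rv3671c used as enzyme; 0% = enzyme with DMSO and 100% = no enzyme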
# Target sequence (P9WHR9 whole entry, looked up, the tested form may be a part): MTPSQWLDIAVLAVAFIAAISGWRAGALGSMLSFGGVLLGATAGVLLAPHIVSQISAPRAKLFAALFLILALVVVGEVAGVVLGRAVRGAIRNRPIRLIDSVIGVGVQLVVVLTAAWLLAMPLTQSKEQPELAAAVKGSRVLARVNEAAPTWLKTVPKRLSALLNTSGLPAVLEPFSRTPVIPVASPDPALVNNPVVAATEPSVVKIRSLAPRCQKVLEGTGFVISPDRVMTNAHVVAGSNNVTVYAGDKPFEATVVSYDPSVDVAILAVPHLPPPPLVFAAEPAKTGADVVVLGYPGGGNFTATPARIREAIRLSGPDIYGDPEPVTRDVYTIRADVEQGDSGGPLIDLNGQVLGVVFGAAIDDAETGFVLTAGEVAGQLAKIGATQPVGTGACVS
# UGM FP inh = inhibitors of M. tuberculosis UDP-galactopyranose mutase; purified UGM, fluorescence polarization probe displacement; inhibition, % at 10 µM; 320,000 tested, 0.06% active; in the data active = inhibition above about 10%, passing the limit was not always enough
# Mtb FBA confirm = confirmation of M. tuberculosis fructose-bisphosphate aldolase inhibitors | shares compounds with FBA Mtb inh | purified M. tuberculosis FBA, fluorescence read-out | inhibition, % at 1 µM | 5,600 tested, 78% active;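 note: 0% = vehicle wells and 100% = reference inhibitor wells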
# GDH-TPI counter-2 = inhibits GDH-TPI coupling enzymes, flagging Mtb FBA hits. shares compounds with FBA Mtb inh. 5,600 tested, 81% active. inhibition, % at 1 µM. GDH-TPI coupled enzyme counterscreen, fluorescence; in the data active = inhibition above about 10%
# GDH-TPI dose = inhibits GDH-TPI coupling enzymes in dose response; GDH-TPI coupled enzyme assay, fluorescence, artifact counterscreen; AID 652145; 170 tested, 79% active; shares compounds with FBA Mtb inh; IC50, µM; call rule not given here
# The depositor's hits bear a star; i = inactive; x = not tested or not shown; + = active, no number. Cut-off read from the data, not from the text of the source, unless noted: active = inhibition above about 27%; inactive = the rest.
SMILES,FBA Mtb inh,GDH-TPI counter-1,RecA splice inh,Vc quorum ag,Rv3671c protease,UGM FP inh,Mtb FBA confirm,GDH-TPI counter-2,others
O=C(/C=C/c1ccccc1)Nc1ccc2c(c1)C(=O)NC2=O,11.8,26.1,-2.1,-0.4,-15.5,2.9,x,x,
Cn1c(=O)c2c(nc(SCCN3CCCCC3)n2Cc2ccc(Cl)cc2)n(C)c1=O,43.8*,-3.0,2.8,i,-5.3,-2.3,79.7*,68.1*,
Cc1cc(C)n2nc(NCc3cccc(Br)c3)nc2n1,57.5*,0.9,9.5,i,-0.5,-1.6,70.0*,52.3*,
CCCCCC(=O)Nc1cccc(S(=O)(=O)NC2=NCCC2)c1,-1.8,12.5,x,-0.2,2.7,-0.7,x,x,
Cc1ccccc1-c1nnc(SC(C)C(=O)NC2CCCC2)o1 (stereo unspecified),0.7,-2.2,x,i,1.9,-1.0,x,x,
COc1ccc(-c2ccc(-c3noc(C4CCCCC4)n3)c(OC)n2)cc1,28.3*,6.9,-3.9,1.1,-12.1,2.6,+,+,
CN(C)c1ccc(C(C(=O)NCc2ccccc2)N(Cc2cccnc2)C(=O)c2snc(C(N)=O)c2N)cc1 (stereo unspecified),0.9,5.2,1.1,-0.3,x,x,x,x,
Cc1ccc(C2=CC(c3ccc(C)cc3)n3ncnc3N2)cc1 (stereo unspecified),34.9*,12.6,-90.7,2.8,-16.1,2.3,118.8*,95.3*,
COc1ccc2ccccc2c1C1NC(=O)c2ccccc2N1 (stereo unspecified),43.8*,6.0,x,i,x,x,102.0*,73.8*,
Cc1ccc(OCC(=O)N2CCC3(CC2)CC(=O)c2ccccc2O3)cc1,5.0,3.5,2.4,-1.7,6.5,4.8,x,x,
CC(=O)c1cccc(-c2ccnc3c2CC(C(=O)NCc2cccs2)O3)c1 (stereo unspecified),2.0,9.1,x,i,x,x,x,x,
COc1ccc2nc(C)cc(C(=O)O)c2c1,78.7*,9.6,1.7,i,4.6,-0.9,11.4,-7.0,GDH-TPI dose=2.33*
O=C(Nc1nc(-c2ccc(S(=O)(=O)N3CCOCC3)cc2)cs1)c1ccccc1,-0.4,12.3,-2.9,1.6,-47.1,-0.3,x,x,
N#CC(c1ccc(Cl)cc1)N1CCOCC1 (stereo unspecified),0.9,4.1,x,-0.3,1.0,4.3,x,x,
CCOC(=O)C1CCN(C(=O)COC(=O)c2oc3ccc(OC)cc3c2C)CC1,40.1*,-5.7,x,-0.3,4.7,x,85.6*,46.5*,
O=c1[nH]c2cc3c(cc2cc1CN(Cc1nnnn1CC1CCCO1)C1CCCCC1)OCO3 (stereo unspecified),56.8*,6.6,-151.6,-0.8,-0.8,2.7,+,+,
O=C(O)c1ccccc1-c1ccccc1C(=O)Nc1ccc2c(c1)C(=O)c1ccccc1-2,-3.0,-3.4,x,-0.6,x,x,x,x,
COc1ccc2[nH]c3c(NCCN(C(C)C)C(C)C)ncnc3c2c1,53.9*,1.9,x,-4.7,4.5,-1.4,+,183.6*,
CC(C)CCNC(=O)c1cc(-c2cccs2)nc2ccccc12,64.7*,10.5,-0.3,1.9,-1.7,-0.8,-2.4,-4.4,
COc1ccccc1NC(=O)NC1(C(=O)NCC2CCCO2)CCCCC1 (stereo unspecified),-2.7,-2.2,-1.7,i,-1.8,3.5,x,x,
Cc1ccccc1CNC(=O)C1CCCN(c2nnc(C)c3c(C)n(-c4ccccc4)nc23)C1 (stereo unspecified),27.7*,0.5,-0.4,-1.9,-4.3,3.8,110.6*,104.8*,
Fc1cc(Cl)cc2ccc(-c3ccccc3)nc12,6.2,x,x,x,x,x,x,x,
CN(C)S(=O)(=O)c1cccc(C(=O)NCC(C)(C)CNC(=O)c2cccc(S(=O)(=O)N(C)C)c2)c1,-5.7,3.3,-0.3,-10.0,1.9,3.1,x,x,
Cc1cc(=O)oc2cc(OCc3ccc(C(=O)N4CCN(c5ccccc5)CC4)cc3)ccc12,43.5*,6.2,2.3,0.5,-17.6,-2.0,121.5*,88.8*,
CCOCCCN(Cc1ccco1)C(=O)c1cc2c(=O)[nH]c3ccc(C)cc3c2s1,32.1*,20.6,1.4,-0.2,-4.7,2.4,8.1,-3.8,
SMILES,FBA Mtb inh,GDH-TPI counter-1,RecA splice inh,Vc quorum ag,Rv3671c protease,UGM FP inh,Mtb FBA confirm,GDH-TPI counter-2,others
CC1(C)NC(=O)N(CC(=O)N2CCN(c3ccc([N+](=O)[O-])cc3)CC2)C1=O,-4.2,15.2,x,i,-2.1,-0.2,x,x,
CCOC(=O)[C@H]1[C@H]2COc3ccc(Br)cc3[C@@H]2N2C(=O)c3cc(Br)ccc3NC(=O)[C@@]12C,4.9,13.9,x,i,-64.1,1.2,x,x,
COc1ccc2c(c1OC)C(=O)OC2Nc1nc(-c2ccc(-c3ccccc3)cc2)cs1 (stereo unspecified),33.9*,25.9,1.9,-0.3,9.4,0.4,16.0,-0.5,GDH-TPI dose=9.52*
COCc1cc(=O)n2[nH]c(-c3cccs3)cc2n1,30.1*,-6.9,0.4,-0.5,-2.1,-1.0,64.9*,65.8*,
COC(=O)C1(C)Nc2ccccc2C(=O)N1c1ccccc1OC (stereo unspecified),28.9*,8.9,0.8,16.2,0.8,-4.5,85.8*,55.8*,
CC1Cc2ccccc2N1C(=O)CN(C)CC(=O)Nc1cccc(F)c1 (stereo unspecified),-0.2,4.2,x,i,-0.7,0.3,x,x,
Cc1cc(C)n(C(=O)C(C)n2nc([N+](=O)[O-])c(Br)c2C)n1 (stereo unspecified),1.0,-6.2,2.5,i,-0.8,1.5,x,x,
O=C1OC(C(Cl)(Cl)Cl)Nc2ccccc21 (stereo unspecified),40.3*,x,x,x,x,x,+,+,
Cc1cc(=O)oc2cc(NC(=O)CCOc3ccccc3)ccc12,20.2,16.5,x,-0.5,-17.8,1.5,x,x,
CCCn1c2c(c(O)c(C(=O)NC)c1=O)CCCC2,1.8,-3.8,-2.6,-0.5,10.4,0.6,x,x,
Cc1c(C(=O)Nc2nnc(C3CC3)s2)oc2ccccc12,2.3,6.0,x,i,-10.3,-0.5,x,x,
CC(C)(C)OC(=O)C[C@H]1C/C=C\C[C@H](CC(=O)N(CCO)Cc2ccccc2)C(=O)NC[C@H](c2ccccc2)OC1=O,-0.7,8.1,x,-1.5,3.6,4.2,x,x,
CC(C)C(=O)Nc1cccc(-c2cn3ccccc3n2)c1,0.9,7.9,3.5,-0.3,-1.0,0.2,x,x,
CCc1nc2c(OCCOC)cccn2c1N(C)C(=O)c1ccc(C)cc1,1.0,-6.6,x,-0.6,x,x,x,x,
CNC(=O)C(C#N)(Cc1cc(C(C)=O)ccc1OC)Cc1cc(C(C)=O)ccc1OC,36.8*,3.9,-0.9,-0.4,1.7,-0.7,1.4,-4.5,
COc1ccc2nccc(C(N)=O)c2c1,48.9*,-7.2,-2.5,-0.3,4.6,-2.4,42.5*,28.3*,
CCOC(=O)c1sc2nc(N3CCOCC3)c3c(c2c1N)CC(C)(C)N(C)C3,58.9*,11.2,-15.5,i,8.6,8.0,6.2,4.9,
Cc1cccc(C)c1NC(=O)COC(=O)/C=C/c1ccc(S(=O)(=O)N2CCOCC2)cc1,-1.1,-5.6,x,-0.7,-5.2,1.3,x,x,
Cc1cc(OC(C)C(=O)NCCCN2CCOCC2)c2c(C)c(C)c(=O)oc2c1 (stereo unspecified),63.5*,9.2,-0.3,-19.6,-6.5,-0.3,168.0*,180.8*,
